Screens: PubChem, several laboratories
NR2F2 inh – inhibitors of human COUP-TFII (NR2F2); P24468; HEK293T NGFI-A luciferase reporter, luminescence; inhibition, % at 8.6 µM; hit rate 0.7% among 370,000;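 active = inhibition above a per-plate cutoff, mean inhibition of test wells between control levels plus 3 SD, cut at about 38% in these data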;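 also: cells cotransfected with COUP-TFII expression vector driving the NGFI-A reporter; 0% = median of COUP-TF2 test wells and 100% = reporter-only cells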
NCOA2 inhibitor – human SRC2 (NCOA2) inhibition | Q15596 | HEK293 GAL4-SRC2 luciferase reporter, luminescence | inhibition, % at 9 µM | hit rate 0.17% among 370,000 | AID 651957;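 active = inhibition above the mean inhibition of all tested compounds plus 3 SD, set per campaign, cut at about 52% in these data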;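 also: 0% = DMSO treated cells and 100% = cells given Gossypol at 36 µM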
Target sequence (Q15596 whole entry, looked up, the tested form may be a part): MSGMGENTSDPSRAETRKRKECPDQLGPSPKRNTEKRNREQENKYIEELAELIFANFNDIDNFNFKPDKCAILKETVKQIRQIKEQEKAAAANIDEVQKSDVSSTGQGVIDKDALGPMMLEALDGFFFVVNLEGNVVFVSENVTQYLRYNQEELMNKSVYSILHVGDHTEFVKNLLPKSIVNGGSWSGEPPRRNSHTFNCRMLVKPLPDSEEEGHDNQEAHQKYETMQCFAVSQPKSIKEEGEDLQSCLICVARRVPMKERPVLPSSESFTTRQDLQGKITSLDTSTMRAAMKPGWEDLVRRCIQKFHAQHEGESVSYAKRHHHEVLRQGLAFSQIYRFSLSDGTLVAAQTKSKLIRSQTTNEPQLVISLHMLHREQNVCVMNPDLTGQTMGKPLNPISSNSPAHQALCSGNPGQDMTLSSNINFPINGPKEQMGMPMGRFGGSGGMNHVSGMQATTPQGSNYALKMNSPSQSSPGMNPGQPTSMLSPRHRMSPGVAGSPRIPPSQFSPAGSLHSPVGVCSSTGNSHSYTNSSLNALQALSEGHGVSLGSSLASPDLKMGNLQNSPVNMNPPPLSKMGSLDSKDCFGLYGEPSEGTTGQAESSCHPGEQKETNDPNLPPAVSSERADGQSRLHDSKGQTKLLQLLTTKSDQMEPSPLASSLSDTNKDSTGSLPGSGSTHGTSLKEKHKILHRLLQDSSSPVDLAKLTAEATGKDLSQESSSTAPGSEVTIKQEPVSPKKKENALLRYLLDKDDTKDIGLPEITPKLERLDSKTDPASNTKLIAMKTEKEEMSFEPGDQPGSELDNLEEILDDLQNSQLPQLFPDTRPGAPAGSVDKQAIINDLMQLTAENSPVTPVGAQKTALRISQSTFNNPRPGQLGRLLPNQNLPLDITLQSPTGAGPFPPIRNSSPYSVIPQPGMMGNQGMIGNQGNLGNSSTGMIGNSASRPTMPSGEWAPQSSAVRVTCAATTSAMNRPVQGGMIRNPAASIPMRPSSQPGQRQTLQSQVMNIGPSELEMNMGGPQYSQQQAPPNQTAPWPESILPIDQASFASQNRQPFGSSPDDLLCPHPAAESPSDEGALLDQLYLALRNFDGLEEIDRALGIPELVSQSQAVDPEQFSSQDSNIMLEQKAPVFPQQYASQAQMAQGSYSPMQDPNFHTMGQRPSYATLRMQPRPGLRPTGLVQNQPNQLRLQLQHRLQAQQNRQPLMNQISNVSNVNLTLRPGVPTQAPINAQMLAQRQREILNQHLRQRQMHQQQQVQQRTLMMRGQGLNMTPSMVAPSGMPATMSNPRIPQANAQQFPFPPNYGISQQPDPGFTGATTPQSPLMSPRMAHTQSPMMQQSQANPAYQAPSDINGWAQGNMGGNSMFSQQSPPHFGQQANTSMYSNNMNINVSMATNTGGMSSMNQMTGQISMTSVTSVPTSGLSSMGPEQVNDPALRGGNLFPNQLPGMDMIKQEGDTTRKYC
LRH-1 inv ag – suppresses constitutive activity of human LRH-1; inhibition, % at 3.6 µM; hit rate 0.13% among 360,000; HEK293T StAR-luciferase reporter, LRH-1 transfected, 24 h;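 active = inhibition above the mean inhibition of all tested compounds plus 3 SD, cut at about 73% in these data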;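 also: 0% = DMSO wells and 100% = reporter-only cells lacking LRH-1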
NCOA3 inh – human NCOA3 inhibition; Q9Y6Q9; HEK293 GAL4-SRC3 luciferase reporter, luminescence; inhibition, % at 3.6 µM; hit rate 0.17% among 360,000; AID 588352;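 active = inhibition above a per-campaign cutoff, the mean of all compounds plus 3 SD, cut at about 60% in these data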;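 also: 0% = DMSO-treated cells and 100% = gossypol-treated cells at 36 µM; higher means less SRC3-driven luciferase light from the GAL4 reporter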
NCOA1 inh – human NCOA1 inhibition; Q15788; HEK293 GAL4-SRC1 luciferase reporter, luminescence; inhibition, % at 3.6 µM; hit rate 0.12% among 360,000;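 active = inhibition above the campaign mean plus 3 SD, with each screening campaign given its own cutoff, cut at about 60% in these data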;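 also: 0% = DMSO treated cells and 100% = gossypol at 36 µM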
Gli-Sufu antag – blocks Gli-Sufu signaling in a luciferase reporter; AID 588413; inhibition, % at 5 µM; hit rate 0.74% among 340,000; Sufu-KO-LIGHT fibroblasts, Gli luciferase reporter luminescence;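 active = inhibition above about 55%, limit read from the data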;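 also: 0% = DMSO-treated cells and 100% = wells with medium but no cells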
VP16 Luc counter – VP16 inhibition counter-screen for COUP-TFII; shares compounds with NR2F2 inh; HEK293 Gal4-VP16 luciferase reporter, luminescence; inhibition, % at 8.5 µM; hit rate 25% among 2,500; AID 687007; in the data active = inhibition above about 13%
NR2F2 inh conf – COUP-TFII (NR2F2) inhibition, confirmation assay. shares compounds with NR2F2 inh. HEK293 NGFI-A luciferase reporter, luminescence. inhibition, % at 8.5 µM. hit rate 45% among 2,500. AID 687008;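 active = mean inhibition over three repeats above a set limit taken from the earlier primary screen, cut at about 38% in these data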;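 also: 100% = cells given the luciferase reporter alone without the COUP-TF2 vector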
Numbers without * were called inactive; i = inactive; · = no result given. Most compounds without a hit are left out; they make up all but 1.3% or so of the library.

SMILES	NR2F2 inh	NCOA2 inhibitor	LRH-1 inv ag	NCOA3 inh	NCOA1 inh	Gli-Sufu antag	VP16 Luc counter	NR2F2 inh conf
CCOc1ccc(C(=O)Nc2ccc(N3CCN(C(C)=O)CC3)cc2)cc1[N+](=O)[O-]	-4	1	10	8	-9	5	·	·
CCOC(=O)[C@]12CCCC3=C1N(CCC3)C(=O)[C@@H](CC(=O)N1CCN(C(=O)C3CC3)CC1)C2	3	7	·	·	·	·	·	·
CC(C)C[C@H](NC(=O)C1CC1)C(=O)N1CCC[C@H]1C(=O)NCc1ccccc1	7	-18	·	·	·	·	·	·
Cc1cccc(/C=N/NC(=O)c2cc(Br)ccc2O)n1	-9	-9	-30	-37	-19	-1	·	·
COc1ccc2c(c1)[nH]c1c(N3CCN(Cc4ccc5c(c4)OCO5)CC3)ncnc12	46*	8	51	24	6	52	10	65*
CCCn1c(NC(=O)c2ccc(Cl)c(S(=O)(=O)N3CCCC3)c2)nc2ccccc21	44*	21	-1	-9	-33	-2	-8	15
CN1[C@H](Cc2ccccc2)COc2cc(N3CCCC3)ccc2S1(=O)=O	55*	0	·	·	·	·	4	9
COc1ccc(-c2noc(CCCC(=O)NC3CCCC3)n2)cc1	54*	53*	45	15	20	30	11	21
COC(=O)c1ccc2nc(Nc3nc4c(F)cc(F)cc4s3)sc2c1	66*	53*	62	60	55	49	26*	82*
CC(C)CCNc1nc(N)c([N+](=O)[O-])c(N2CCCCCC2)n1	41*	19	-6	29	13	15	-3	28
Cc1ccc(CCNC(=O)CCS(=O)(=O)Cc2ccc(C)cc2)cc1	0	-14	1	-20	-1	-17	·	·
NS(=O)(=O)OCCCc1ccccc1	-16	-17	12	-12	0	-4	·	·
Cc1ccc(CCNc2ncnc(Cl)c2N)cc1	64*	-9	-20	-23	-27	11	-69	49*
S=C(Nc1ccc(Br)cc1)OCCN1CCCC12CCC(c1ccccc1)CC2 (stereo not drawn)	-3	·	·	·	·	·	·	·
O=C(c1cc(COc2ccc3ncccc3c2)on1)N1CCC(O)CC1	24	-22	-7	-19	-15	27	·	·
O=C(N1CCC(Cc2ccccc2)CC1)n1ncc(C(O)(c2ccccc2)c2ccccc2)n1	31	·	·	·	·	·	·	·
O=C(CCc1ccccc1)N[C@H]1[C@H](OC(=O)c2cnccn2)CCC[C@]12C(=O)N(Cc1ccccc1)c1ccccc12	5	7	·	·	·	·	·	·
Cc1cc(N)ccc1NC(=O)c1ccccc1	5	15	0	12	-14	-1	·	·
COc1cccc(CN2C(=O)C(C)N(C(=O)c3ccccc3)c3ccccc32)c1 (stereo not drawn)	54*	10	2	29	22	-13	0	30
CC(C)=CCC/C(C)=C/CNCC(=O)N1c2ccccc2[C@]2(C)C[C@@H]3C(=O)N(C/C=C(\C)CCC=C(C)C)CC(=O)N3[C@H]12	8	13	·	·	·	·	·	·
CCCCOC(=O)CCN1C(=O)/C(=C/c2ccccc2)SC1=S	1	·	·	·	·	·	·	·
Cc1ccc(C(=O)N2CCC[C@@H]2C(=O)N2CCC[C@@H]2C(=O)NCc2ccccc2)cc1	2	-8	·	·	·	·	·	·
CCc1nnc(N/N=C/c2cc(Br)c(O)cc2O)n1N	-6	-4	25	3	-19	5	·	·
CC(NC(=O)CCc1nnc(-c2ccc(-c3ccccc3)cc2)o1)c1nccs1 (stereo not drawn)	48*	67*	-47	-10	-20	8	0	16
CCNC(=O)C1(C)CCCN(C(=O)c2ccc3c(c2)C(C)(C)CCC3(C)C)C1 (stereo not drawn)	39*	11	16	14	24	·	-6	31
SMILES	NR2F2 inh	NCOA2 inhibitor	LRH-1 inv ag	NCOA3 inh	NCOA1 inh	Gli-Sufu antag	VP16 Luc counter	NR2F2 inh conf
Cc1ccc(S(=O)(=O)N(C)CCCC(=O)Nc2ccncc2)cc1	42*	10	13	-8	3	5	-1	19
O=C(NCc1ccccc1)C(=O)NCC1OCCCN1S(=O)(=O)c1cccs1 (stereo not drawn)	1	-1	-9	-8	-36	-9	·	·
COC(=O)[C@]12C[C@H](CC(=O)N3CCCC3)C(=O)N(CCC3=CCCCC3)C1=C[C@H](C1CCCC1)O[C@@H]2C	3	26	·	·	·	·	·	·
COc1ccc(NC(=O)COc2ccc(N(C)S(=O)(=O)c3ccc(Cl)cc3)cc2)cc1OC	59*	14	41	29	11	26	2	58*
O=C(c1ccccc1)c1ccc(OCC(O)CN2CCN(S(=O)(=O)N3CCCCC3)CC2)cc1 (stereo not drawn)	42*	22	26	3	14	11	-6	7
COc1cccc(CNc2nc(NCC3CC3)nc3ccsc23)c1OC	59*	41	34	21	6	·	-3	19
Oc1ccc(-c2n[nH]c(C(F)(F)F)c2-c2ccccc2)c(O)c1	65*	25	23	24	11	70*	0	48*
CCCCCCCCN1C(=O)[C@@H](CC(=O)NCc2ccc(OC)c(OC)c2)C[C@@]2(C(=O)OC)C1=C[C@H](C(C)C)O[C@@H]2C1CC1	16	12	·	·	·	·	·	·
CCOC(=O)c1cnc(-n2nc(C)cc2C)nc1NCCc1ccccc1	48*	2	2	25	11	29	-12	10
CC(=O)N(/N=C1\Sc2ccccc2C1=O)c1ccc(C)cc1C	64*	26	63	64*	54	33	24*	76*
Nc1nonc1C(=O)NCCNCc1ccccc1OCc1ccccc1F	-21	19	11	-7	-13	19	·	·
CC(C)(C)c1ccc(S(=O)(=O)N2CCC(C(=O)NCC3COCCO3)CC2)cc1 (stereo not drawn)	-6	4	·	·	·	·	·	·
C=CCn1c(SCC(=O)Nc2ccccc2OCC)nnc1-c1ccc(C(C)(C)C)cc1	15	-1	·	·	·	·	·	·
O=C(Nc1ccccc1)Nc1cc(OCC(F)(F)F)cc(OCC(F)(F)F)c1	67*	17	59	67*	9	25	0	20
CCOC(=O)c1ccc(NC(=O)c2ccc(CN3CCc4ccccc4C3)cc2)cc1	51*	6	34	23	30	-7	-8	54*
COc1cc(C)c(Br)cc1S(=O)(=O)NCc1cccs1	-13	37	-8	2	6	27	·	·
COC(=O)c1sccc1OCc1cccc(OC)c1	7	-5	1	3	-72	0	·	·
CCCCCCCCN1C(=O)[C@@H](CC(=O)NCCCN2CCCC2=O)C[C@@]2(C(=O)OC)C1=C[C@H](C(C)C)O[C@@H]2C1CC1	10	16	·	·	·	·	·	·
